Screens as filed in PubChem.
TDP1 cell noCPT: qHTS for Inhibitors of human tyrosyl-DNA phosphodiesterase 1 (TDP1): qHTS in cells in absence of CPT. DT40 Tdp1-/- hTDP1 cells, no CPT, ATP luminescence, 48 h. Potency, µM (series often up to 46.2 µM), actives largely listed as inhibitors. 420,000 compounds, 15% hits. AID 686978, 2013; note: nearly all actives have a fitted effect of over 55% in size
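DT40 Tdp1-/-;hTDP1 cells, no CPT (DMSO vehicle only), 400 cells/well; compounds pin-transferred; ≥48 hr, 37 °C; CellTiter-Glo 30 min RT dark, luminescence read.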
VP16 counter: Gal4-VP16 reporter inhibition counter-screen; Drosophila S2 Gal4-VP16 UAS-luciferase, luminescence, 20 h; Potency, µM (titrated, usually from 53.6 µM), usual class: inhibitors; 310,000 compounds, 3.5% hits;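 note: Gal4-VP16 expression switched on by copper sulfate through the metallothionein promoter; nearly all actives have a fitted effect of over 50% in size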
RORgamma inh: inhibitors of mouse ROR gamma transcriptional activity; P51450; Drosophila S2 Gal4-RORgamma UAS-luciferase reporter, 20 h; Potency, µM (doses to about 53.6 µM), usual class: inhibitors; 310,000 compounds, 5.4% hits; note: nearly all actives have a fitted effect of over 60% in size
Target sequence (P51450 whole entry, looked up, the tested form may be a part): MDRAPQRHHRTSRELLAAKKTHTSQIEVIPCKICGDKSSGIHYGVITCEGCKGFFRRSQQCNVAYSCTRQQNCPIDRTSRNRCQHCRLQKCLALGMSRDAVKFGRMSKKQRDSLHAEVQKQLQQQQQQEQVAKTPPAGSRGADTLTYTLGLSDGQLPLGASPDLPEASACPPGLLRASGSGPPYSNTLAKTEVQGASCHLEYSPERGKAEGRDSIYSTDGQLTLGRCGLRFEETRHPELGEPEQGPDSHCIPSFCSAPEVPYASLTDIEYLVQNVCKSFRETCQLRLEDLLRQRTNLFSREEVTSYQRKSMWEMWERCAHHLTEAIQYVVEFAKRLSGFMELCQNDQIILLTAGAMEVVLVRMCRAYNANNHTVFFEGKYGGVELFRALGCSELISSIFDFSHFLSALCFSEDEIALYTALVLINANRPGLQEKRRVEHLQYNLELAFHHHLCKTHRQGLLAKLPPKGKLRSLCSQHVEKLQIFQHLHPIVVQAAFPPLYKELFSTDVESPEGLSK
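ROR gamma transcriptional activity was tracked as Gal4-UAS luciferase output in stably transfected Drosophila Schneider cells, with compound added 1 hr before 700 uM copper sulfate induction and a 20 hr ambient-temperature incubation.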
TDP1 block: blocks human tyrosyl-DNA phosphodiesterase 1 | Q9NUW8 | Potency, µM (series often up to 130 µM), usual class: inhibitors | 350,000 compounds, 0.28% hits | recombinant TDP1, AlphaScreen DNA substrate cleavage; note: nearly all actives have a fitted effect of over 40% in size
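Enzyme-compound mixtures sat 15 min at room temperature, followed by a 5 min reaction with 15 nM final substrate and 10 min with AlphaScreen beads. Recombinant human Tdp1 was used at 1 nM final.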
TDP1 cell CPT: growth inhibition of DT40 Tdp1-/-;hTDP1 cells with camptothecin (screen for TDP1 inhibitors); 420,000 compounds, 12% hits; chicken DT40 Tdp1-/-;hTDP1 cells + 20 nM CPT, ATP luminescence, 48 h; AID 686979; Potency, µM (top dose mostly 46.2 µM), actives largely listed as inhibitors; note: nearly all actives have a fitted effect of over 55% in size
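Chicken DT40 Tdp1-/- cells complemented with human TDP1, 400 cells/well, exposed to compounds plus 20 nM camptothecin for at least 48 h at 37 C; viability read as ATP content by CellTiter-Glo luminescence.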
Large screens that a line does not name were inactive. A selection: hits, their analogues and other compounds. The true share with any hit is near 19%. Calls come from the whole dose curve; as a rule, active = well fitted curve in the direction sought with a large enough effect; inconclusive = small, poorly fitted or top-dose-only effect, or another doubt; inactive = no such curve, though single readings can be large; an effect the other way counts as inactive or inconclusive.

O=C(O)c1ccc(N/N=C/c2ccc(-c3ccc(Cl)cc3Cl)o2)cc1	TDP1 cell noCPT inconclusive, VP16 counter inconclusive, TDP1 cell CPT 16µM
CCOc1ccc(CNC(=O)c2cccc(NC(=O)C3=C(C)OCCS3)c2)cc1	TDP1 cell noCPT inconclusive, TDP1 cell CPT inconclusive
O=C(CCn1c(=O)oc2ccccc21)Nc1cccc(Cl)c1	none
O=C(CSc1nnc(Cc2ccccc2)o1)Nc1cccc(F)c1	none
CC(C)Cc1ccc(C(C)C(=O)OCC(=O)c2c[nH]c3ccccc23)cc1 (stereo not given)	TDP1 cell noCPT 13µM, VP16 counter 17.8µM, RORgamma inh inconclusive, TDP1 cell CPT 10.3µM
O=C(NCCc1ccc(Cl)cc1)c1cc(S(=O)(=O)N2CCCC2)ccc1F	TDP1 cell noCPT 16µM, TDP1 cell CPT 26µM (no result: VP16 counter, RORgamma inh, TDP1 block)
CC(NC(=O)CCCN1C(=O)CCn2nc(-c3cn(C)c4ccccc34)cc21)c1ccccc1 (stereo not given)	TDP1 cell noCPT 23µM, TDP1 cell CPT inconclusive (no result: VP16 counter, RORgamma inh)
Cn1c(SCc2ccc(F)cc2)nc2ccc(C(=O)NCc3ccccc3)cc21	none (no result: VP16 counter, RORgamma inh)
CCC(=O)Nc1cccc(-n2nnnc2SCC(=O)c2ccc(C)c(C)c2)c1	TDP1 cell noCPT inconclusive, RORgamma inh inconclusive, TDP1 cell CPT inconclusive
Cc1cc(/C=N/Nc2ccc([N+](=O)[O-])cn2)c(C)n1-c1ccccc1	TDP1 cell noCPT inconclusive, VP16 counter inconclusive, TDP1 cell CPT 18µM
Cc1ccc(S(=O)(=O)N2C[C@@H]3[C@H]4CC[C@H](C4)[C@@H]3[C@@H](C)[C@@H]2c2cn(Cc3ccccc3)c3ncccc23)cc1	TDP1 cell noCPT 20.6µM, TDP1 cell CPT 23.1µM (no result: VP16 counter, RORgamma inh)
CCOC(=O)c1c(C)n(C)c2ccc(OCC(O)Cn3c(C)nc4ccccc43)cc12 (stereo not given)	TDP1 cell noCPT 18.4µM, TDP1 cell CPT inconclusive
CCN(CC(=O)Nc1c(F)cccc1F)C(=O)c1cccc(S(=O)(=O)N2CCCc3ccccc32)c1	TDP1 cell noCPT 16µM, TDP1 cell CPT inconclusive (no result: VP16 counter, RORgamma inh, TDP1 block)
COc1ccccc1/C=C/C(=O)OCC(=O)c1cc(C)n(C)c1C	TDP1 cell noCPT inconclusive, TDP1 cell CPT inconclusive (no result: VP16 counter, RORgamma inh)
C=CCN1C=C2C(=O)C(C)(OC(=O)c3ccco3)C(=O)C(C=C)=C2C=C1C1CC1 (stereo not given)	none (no result: TDP1 cell noCPT, VP16 counter, RORgamma inh, TDP1 cell CPT)
Cc1noc(C)c1-c1ccc2ncnc(N3CCOCC3)c2c1	TDP1 cell noCPT inconclusive, TDP1 cell CPT inconclusive (no result: TDP1 block)
COC(=O)COc1ccc(-c2nn(C)c(=O)c3ccccc23)cc1	none
Cc1ccc(C(=O)C(OC(=O)c2cnccn2)c2ccccc2)cc1C (stereo not given)	none
COC(=O)c1ccccc1NC(=S)NC(NC(=O)c1ccccc1[N+](=O)[O-])C(Cl)(Cl)Cl (stereo not given)	VP16 counter inconclusive, RORgamma inh 13µM
CCN(Cc1cnn(C)c1)C(=O)c1ccc2nc(Cc3ccccc3F)oc2c1	TDP1 cell noCPT 21µM, TDP1 cell CPT inconclusive (no result: VP16 counter, RORgamma inh, TDP1 block)
CCOc1cc(C#N)c(NC(=O)c2cccnc2Cl)cc1OCC	none
O=C1C(Cl)=C(NCCCO)C(=O)c2ccccc21	TDP1 cell noCPT 18µM, VP16 counter inconclusive, RORgamma inh 11µM, TDP1 cell CPT 23µM
COc1ccc(-c2cc(C(=O)NCC3CCCO3)c3cc(C)ccc3n2)cc1 (stereo not given)	TDP1 cell noCPT 16µM, VP16 counter inconclusive
CNC(=S)N1N=C(c2ccc(C)cc2)CC1c1cc(OC)ccc1OC (stereo not given)	TDP1 cell noCPT 9.2µM, RORgamma inh 13µM, TDP1 cell CPT inconclusive
N/C(Cc1ccc(Cl)cc1Cl)=N\OC(=O)c1ccc(Br)o1	VP16 counter inconclusive
NS(=O)(=O)OCCCc1ccc(C(F)(F)F)cc1	TDP1 cell noCPT inconclusive, TDP1 cell CPT inconclusive (no result: TDP1 block)
Cc1ccc(C2C(=O)N(C3CCC(C)CC3)CC(=O)N2C2CC2)cc1 (stereo not given)	none
COc1ccc(N2CCN(C(=O)CN3C(=O)c4ccccc4S3(=O)=O)CC2)cc1	TDP1 cell noCPT inconclusive
O=C(N/N=C1\CC(c2ccccc2)Oc2ccccc21)c1ccc(O)cc1 (stereo not given)	TDP1 cell noCPT inconclusive, VP16 counter inconclusive, TDP1 cell CPT inconclusive
